PubChem BioAssay
Active and inactive are the calls of the source.

What follows are compounds tested against Dihydroorotate dehydrogenase (quinone), mitochondrial (Plasmodium falciparum (isolate 3D7)) (UniProt Q08210) (assay: inhibition of P. falciparum DHODH – biochemical, C-terminal His tag, absorbance 600 nm, primary screen (AID 1175;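 also: recombinant parasite enzyme with a five histidine tag at its C terminus; test concentration not given here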)). Conditions: PfDHODH enzyme, DCIP absorbance 600 nm; higher = more signal, called active from +8 up or from −8 down.
Sequence of Dihydroorotate dehydrogenase (quinone), mitochondrial (Plasmodium falciparum (isolate 3D7)) (Q08210 whole entry, looked up): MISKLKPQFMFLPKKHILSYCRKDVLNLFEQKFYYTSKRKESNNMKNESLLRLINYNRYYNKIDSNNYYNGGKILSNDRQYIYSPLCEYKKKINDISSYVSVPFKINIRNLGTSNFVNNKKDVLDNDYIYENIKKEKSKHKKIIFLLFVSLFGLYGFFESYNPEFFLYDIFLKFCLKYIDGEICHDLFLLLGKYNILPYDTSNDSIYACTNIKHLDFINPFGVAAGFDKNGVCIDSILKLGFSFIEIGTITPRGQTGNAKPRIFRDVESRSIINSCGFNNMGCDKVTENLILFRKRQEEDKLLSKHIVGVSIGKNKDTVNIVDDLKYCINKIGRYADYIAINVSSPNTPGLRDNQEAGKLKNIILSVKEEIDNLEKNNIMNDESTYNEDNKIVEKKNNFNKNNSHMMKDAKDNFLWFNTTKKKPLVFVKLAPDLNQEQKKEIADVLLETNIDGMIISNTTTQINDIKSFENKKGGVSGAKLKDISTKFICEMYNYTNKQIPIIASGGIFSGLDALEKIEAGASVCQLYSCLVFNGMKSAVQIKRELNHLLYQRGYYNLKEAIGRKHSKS
With `COc1cc2c(cc1OC)CN(C(=O)[C@H]1[C@@H]3C(=O)O[C@@H](c4ccccc4)[C@@H](c4ccccc4)N3[C@@H](c3ccc(O)cc3)[C@]13C(=O)Nc1ccccc13)CC2` the composite z-score was 0.806 (inactive). In the case of `C=CCNC(=O)[C@@H]1[C@H]2C(=O)O[C@H](c3ccccc3)[C@H](c3ccccc3)N2[C@H](c2ccc(OCCO)cc2)[C@@]12C(=O)Nc1ccc(C#CCC(C(=O)OC)C(=O)OC)cc12`, the composite z-score is reported as -4.92 (inactive). With `COCCOC(=O)N1C(=O)[C@@]2(c3cc(C#CC4(O)CCCCCC4)ccc31)[C@H](c1ccc(OCCO)cc1)N1[C@H](c3ccccc3)[C@H](c3ccccc3)OC(=O)[C@H]1[C@@H]2C(=O)N1CCN(c2ncccn2)CC1` the composite z-score was -1.64 (inactive). With `CC1(C)[C@@H]2CC(C(O)C3C=CC4C(=O)N(c5ccccc5)C(=O)C4N3Nc3ccc([N+](=O)[O-])cc3)=C[C@H]1C2` (stereo partly drawn) the composite z-score was 0.634 (inactive). In the case of `NC(=O)NCC#Cc1ccc2c(c1)[C@]1(C(=O)N2)[C@H](C(N)=O)[C@H]2C(=O)O[C@H](c3ccccc3)[C@H](c3ccccc3)N2[C@@H]1c1ccc(O)cc1`, the composite z-score is reported as -0.405 (inactive). In the case of `O=C(c1ccccc1)N1Cc2ccccc2C[C@@]2(COC(c3ccc(OCCCO)cc3)=N2)C1=O`, the composite z-score is reported as 0.574 (inactive). For `C=CC[C@]1(C(=O)NCc2ccccc2)N=C(c2ccc(OCCCO)cc2)O[C@H]1c1ccccc1N=[N+]=[N-]`, the composite z-score was 1.52 (inactive). With `CC1CC/C=C\[C@H]2OC34C=CCN(C(C)(C)C)C(=O)[C@H]3N(C(C)CO)C(=O)[C@@H]4C2C(=O)O1` (stereo partly drawn) the composite z-score was -3.09 (inactive).
